Our source for the Potency values is PubChem BioAssay AID588590 (National Center for Advancing Translational Sciences (NCATS), 2011).

The whole screen tested about 390,000 compounds, of which about 4,000 (1%) were called active. Entries that show only a call come without a potency. Inconclusive results (about 7%) are left out. Calls follow the shape of the dose curve; as a rule, active = well fitted inhibition curve with a large enough effect; inconclusive = small, poorly fitted or top-dose-only effect, or another doubt; inactive = no such curve, though single readings can be large or run the other way. The sample as a whole holds a higher share of actives than the screen did.
Potency is read from the fitted curve at half-maximal effect.

Sequence of DNA polymerase iota (Homo sapiens) (Q9UNA4 whole entry, looked up): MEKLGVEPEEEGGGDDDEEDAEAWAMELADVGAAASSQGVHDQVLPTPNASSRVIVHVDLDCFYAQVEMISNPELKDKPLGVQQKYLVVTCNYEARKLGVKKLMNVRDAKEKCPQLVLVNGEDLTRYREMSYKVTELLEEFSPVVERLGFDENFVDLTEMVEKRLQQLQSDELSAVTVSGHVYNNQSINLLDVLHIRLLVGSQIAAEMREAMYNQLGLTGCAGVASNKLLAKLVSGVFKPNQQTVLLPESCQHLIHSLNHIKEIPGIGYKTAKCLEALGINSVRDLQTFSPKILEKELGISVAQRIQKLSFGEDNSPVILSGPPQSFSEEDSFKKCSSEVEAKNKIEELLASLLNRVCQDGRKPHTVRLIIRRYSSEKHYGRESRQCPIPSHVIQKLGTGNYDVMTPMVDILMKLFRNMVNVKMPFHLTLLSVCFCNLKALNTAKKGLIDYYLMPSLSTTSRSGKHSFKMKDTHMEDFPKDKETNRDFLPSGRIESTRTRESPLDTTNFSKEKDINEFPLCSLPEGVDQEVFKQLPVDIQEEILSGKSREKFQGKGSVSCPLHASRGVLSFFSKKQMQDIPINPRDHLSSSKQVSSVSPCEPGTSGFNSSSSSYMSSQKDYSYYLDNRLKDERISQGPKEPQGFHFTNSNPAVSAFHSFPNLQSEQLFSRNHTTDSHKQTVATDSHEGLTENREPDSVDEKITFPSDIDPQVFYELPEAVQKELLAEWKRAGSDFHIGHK

The assay addresses DNA polymerase iota (Homo sapiens) (UniProt Q9UNA4). The experiment in a line: qHTS for Inhibitors of Polymerase Iota. To be noted: Pol iota fluorescent replication assay, 10 min; series mostly up to 115 µM. From the text:
DNA polymerases, such as Pol iota, are specifically involved in DNA repair. Pol iota specifically plays an important role in translesion synthesis, where the normal high-fidelity DNA polymerases cannot proceed and DNA synthesis stalls. […] Thus, while pol eta's (and most likely iota's) normal function is to protect humans against the deleterious consequences of DNA damage, under certain conditions they can have deleterious effects on human health. As a consequence, we propose to utilize a high throughput replication assay to identify small molecule inhibitors of pol iota.
In a collaboration between the National Institute of Child Health & Human Development (NICHD) and NIH Chemical Genomics Center, a high-throughput, fluorescent screen was developed to screen the NIH Molecular Libraries Small Molecule Repository (MLSMR). This screen is used to identify inhibitors of pol iota.
NIH Chemical Genomics Center [NCGC]
NIH Molecular Libraries Probe Centers Network [MLPCN]
Assay Submitter (PI): Roger Woodgate, NICHD)
Three microliters of reagents (buffer in column 3 and 4 as negative control and 10 nM Pol iota in columns 1, 2, and 5-48) will be dispensed into 1,536-well black solid-bottomed plate. Compounds (23 nL) will be transferred via Kalypsys pin tool equipped with 1536-pin array. The plates will then be incubated for 15 min at room temperature, and 1 µL substrate (50 nM final concentration) will be added to start the reaction and kinetically read twice at 0 min and 10 min on the Viewlux reader.
On the technique in general: In qHTS, concentration-response curves come from the screen itself.
Turning to `CCc1cccc(CC)c1NC(=O)Cn1c(=O)c(-c2cc(C)ccc2NC(C)=O)nc2ccccc21`, the Potency result is “inactive”.

As for `Cc1cccc(C(=O)Nc2ccc(S(=O)(=O)N3CCCCC3c3cccnc3)cc2)c1` (configuration not stated), the Potency result is “inactive”.

Turning to `CCOc1ccc(OCC)c(NC(=O)CN(c2ccc(C)cc2)S(=O)(=O)c2c(C)n[nH]c2C)c1`, the Potency entry was “inactive”.

For the compound `CCCOc1ccc(Cn2c(O)cc(=O)[nH]c2=O)cc1`, the Potency was 22.4 µM (active).

With `CCc1ccc(NC(=O)C2CCCN2S(=O)(=O)c2ccc3nc(-c4ccccc4)[nH]c3c2)cc1` (configuration not stated), the Potency was 89.1 µM (active).

Regarding `COc1ccccc1OC(C)C(=O)Nc1ccc(S(=O)(=O)Nc2nccs2)cc1` (configuration not stated), the Potency entry is “inactive”.

Regarding `CC(C)c1ccc(NS(=O)(=O)c2ccc3[nH]cc(C(=O)NC4CCCC4)c(=O)c3c2)cc1`, the Potency was 79.4 µM (active).

Regarding `CNc1ccc(-c2nc(-c3ccco3)no2)cc1[N+](=O)[O-]`, the Potency entry is “inactive”.

In the case of `CCCCC(=O)OC1=CN(Cc2ccccc2)S(=O)(=O)c2ccccc21`, the Potency result was “inactive”.

On to `Cc1cccc(-c2nnc(SC(C)C(=O)Nc3ccccc3)n2C)c1` (configuration not stated), for which the Potency result was “inactive”.

As for `Cc1cc(C=O)c(C)n1-c1ccc(NC2CCCCC2)c([N+](=O)[O-])c1`, the Potency entry is “inactive”.

In the case of `CCOc1ccc(N=C2SC(C(=O)O)CC(=O)N2C)cc1` (configuration not stated), the Potency result is “inactive”.

For the compound `CC(C)(C)c1ccc(C(=O)NCc2nnc(SCC(=O)N3CCCc4ccccc43)n2-c2ccccc2)cc1`, the Potency entry is “inactive”.

For `COC(=O)/C=C\C(=O)Nc1cccc([N+](=O)[O-])c1`, the Potency result is “inactive”.

On to `Cc1ccc(C(=O)OCC(=O)NCc2cc(C)c(O)c(C)c2)cc1S(=O)(=O)N1CCCCC1`, for which the Potency is 79.4 µM (active).

With `CCN(C(=O)Cn1c(=O)nc(-c2ccccc2)c2cc(Cl)ccc21)c1cccc(C)c1`, the Potency result was “inactive”.

As for `COC(=O)c1ccc(NC(=O)c2cccc3c2C(=O)N(C2CCCCC2)C3)cc1`, the Potency entry is “inactive”.

With `CCc1nnc(SCc2nc(-c3cccc(C)c3)oc2C)c2cc3sc(C)cc3n12`, the Potency entry is “inactive”.

Regarding `Cc1ccc(OCC(=O)OCc2cc(=O)n3nc(C4CC4)sc3n2)cc1C`, the Potency result was “inactive”.

On to `CCc1nnc(SCc2c(F)cccc2Cl)c2cc3sccc3n12`, for which the Potency result is “inactive”.

For `Cc1ccc(C)c2sc(NC(=O)c3ccc(S(=O)(=O)N4CCCC4)cc3)nc12`, the Potency entry was “inactive”.

`CCc1cccc(C)c1Nc1c(-c2ccc(N(C)C)cc2)nc2ncccn12`: the Potency entry is “inactive”.

In the case of `Cc1ccc(CCNC(=O)C2CCN(c3nnc(-n4cccc4CNc4ccc(C)cc4)s3)CC2)cc1`, the Potency entry is “inactive”.

For the compound `CN(C)C1=C2C=CC=CC2/C(=C2/C=Cc3ccccc32)C=C1` (configuration not stated), the Potency entry was “inactive”.

Regarding `Cc1nc(N2CCOCC2)sc1C(=O)NN`, the Potency is 7.08 µM (active).

In the case of `COc1ccc(NC(=O)C2CCN(c3ccc(Sc4ccc(C)cc4)nn3)CC2)c(OC)c1`, the Potency entry was “inactive”.

On to `C=CC1=C(C(=O)O)N2C(=O)[C@@H](NC(=O)/C(=N\OCC(=O)O)c3csc(N)n3)[C@H]2SC1`, for which the Potency is 50.1 µM (active).
